Records with an inconclusive call do not appear. Calls of active or inactive are those of the source. The calls were made as follows: active = hit-call score of the fitted dose curve at least 0.9, where 1 is the maximum; inconclusive = response in the unintended direction; inactive = score below 0.9.

The experiment in a line: Tanguay_ZF_120hpf_SOMI_legacy: (Legacy) Oregon State University Tanguay Lab 120 Hour Post-fertilization zebrafish Assay for Somite Malformation (AID 2283647). On the procedure: Tanguay_ZF_120hpf_legacy is a whole embryo, multiplexed endpoint assay using zebrafish larvae exposed for 120 hours post fertilization on a 96-well plate.Tanguay_ZF_120hpf_SOMI_legacy is one of one assay component(s) measured or calculated from the Tanguay_ZF_120hpf_legacy assay. It is designed to make measurements of zebrafish development as detected with brightfield microscopy of developing zebrafish embryos.Data from the assay component Tanguay_ZF_120hpf_SOMI_legacy was analyzed into 1 assay endpoints. This assay endpoint, Tanguay_ZF_120hpf_SOMI_legacy, was analyzed in the positive analysis fitting direction relative to DMSO as the negative control and baseline of activity. Using a type of morphology reporter, gain-of-signal activity can be used to understand changes in developmentals as they relate to the whole embryo. To generalize the intended target to other relatable targets, this assay endpoint is annotated to the zebrafish development intended target family, where the subfamily is somitogenesis.
Zebrafish husbandry: Tropical 5D wild-type adult zebrafish were housed in at an approximate density of 1000 per 100 gallon tank at the Sinnhuber Aquatic Research Laboratory, Oregon State University, Corvallis, OR. Each tank was kept at standard laboratory conditions of 28C on a 14-h light/10-h dark photoperiod in fish water consisting of reverse osmosis water supplemented with a commercially available salt (Instant Ocean). Spawning funnels were placed into the tanks the night prior, and embryos were collected and staged. To increase bioavailability, the chorion was enzymatically removed using pronase (63.6mg/ml, >/= 3.5U/mg, Sigma-Aldrich: P5147) at 4 hours post fertilization (hpf) using a custom automated dechorionator.Chemical exposures: Six hpf dechorionated embryos were placed 1 embryo per well in a 96-well plate prefilled with 90 ul of EM using automated embryo placement systems (AEPS). Ten microliters of each row of dilution plate 2 was added to 2 exposure plates. The final DMSO concentration used was 0.64% (vol/vol). Thirty-two embryos were also exposed to 5uM trimethyltin chloride (positive control). Plates were sealed to prevent evaporation and foil covered to reduce light exposure and kept in a 28C incubator. Embryos were statically exposed until 120 hpf. At 24 hpf, embryos were assessed for photomotor response using a custom photomotor response analysis tool (PRAT) and for developmental toxicity endpoints (MO24: mortality at 24 hpf, DP: developmental progression, SM: spontaneous movement, and NC: notochord distortion). At 120 hpf, locomotor activity was measured using Viewpoint Zebralab and assessed for 18 endpoints. Zebrafish acquisition and analysis program (ZAAP), a custom program designed to inventory, acquire, and manage zebrafish data, was used to collect developmental endpoints as either present or absent (i.e., binary responses were recorded). If mortality occurred for an embryo (at either 24 or 120 hpf), the non-mortality endpoints were not measured.
In the case of `N#C[C@@H]1CC(F)(F)CN1C(=O)CNC1CC2CCC(C1)N2c1ncccn1` (stereo not given in full), the outcome was inactive.

Turning to `CCN(CC)CCNc1ccc(CNC=O)c2sc3ccc(OC)cc3c(=O)c12`, the call was inactive.

Take `NC(=O)N(O)[C@@H]1C=C[C@H](Oc2cccc(Oc3ccc(F)cc3)c2)C1`: the call was inactive.

As to `NC(=O)N1C(=O)C(C(=O)c2cc(Cl)cs2)c2cc(F)c(Cl)cc21` (stereo not given), the compound was classed as inactive.

For `CC(C)(C)c1ccc(O)c(C(C)(C)C)c1`, the result was inactive.

Take `COCC(C)O` (stereo not given): the call was inactive.

Take `CN(C)C=O`: the outcome was inactive.

As to `O=[N+]([O-])c1ccc(O)cc1`, the call was inactive.

With `C[C@@H]1C[C@H]2[C@@H]3CCC4=CC(=O)C=C[C@]4(C)[C@@]3(F)[C@@H](O)C[C@]2(C)[C@@]1(O)C(=O)COP(=O)(O)O`, the call was inactive.

Turning to `OC1CCC(C2CCCCC2)CC1` (stereo not given), the result was inactive.

As to `CCc1nn(C2CCCCC2)c2cc(C3(C#N)CCC(C(=O)O)CC3)ccc12` (stereo not given), the AC50 is 0.506 µM (active).

With `CCC(=C(c1ccc(O)cc1)c1ccc(OCCN(C)C)cc1)c1ccccc1`, the result was inactive.

Turning to `CC(=O)NC1(c2cccc(F)c2)CCN(CC[C@@]2(c3ccc(Cl)c(Cl)c3)CN(c3ccccc3)C(=O)CO2)CC1`, the compound was called inactive.

Take `CCCCCCCC(=O)O`: the result was inactive.

For the compound `COC(=O)CCCCC(=O)OC`, the result was inactive.

In the case of `Cc1cc(C)c(O)c(C)c1`, the compound was classed as inactive.

Consider `Oc1cc2ccccc2c2ccccc12`, for which the AC50 is 12.4 µM (active).

With `ClC1=C(Cl)C(Cl)(Cl)C(Cl)=C1Cl`, the compound was called inactive.

With `CCCOc1sc(C(=O)N2CCC(c3cc(CN)ccc3F)CC2)c(C)c1Br`, the call was inactive.

In the case of `OC1CCCCC1`, the result was inactive.

Regarding `CCCCC(CC)COC(=O)CCCCC(=O)OCc1ccccc1` (stereo not given), the compound was called inactive.

As to `OCCC(F)(F)C(F)(F)C(F)(F)C(F)(F)C(F)(F)C(F)(F)C(F)(F)C(F)(F)F`, the compound was classed as inactive.

With `c1ccc2cc3c(ccc4ccccc43)cc2c1`, the result was inactive.

Take `CC[C@H](C)[C@@H](C(=O)O)n1sc2ccccc2c1=O`: the compound was classed as inactive.

Regarding `O=c1c(-c2ccc(O)cc2)coc2cc(O)ccc12`, the outcome was inactive.

As to `CCCCC(CC)COC(=O)CCCCC(=O)OCC(CC)CCCC` (stereo not given), the result was inactive.

For the compound `CC(=O)CC(C)(C)O`, the compound was called inactive.

In the case of `CC#C[C@]1(O)CC[C@H]2[C@@H]3CCC4=CC(=O)CCC4=C3[C@@H](c3ccc(N(C)C)cc3)C[C@@]21C`, the outcome was inactive.

With `Cc1oc(-c2ccccc2)nc1CCOc1ccc(C[C@H](Nc2ccccc2C(=O)c2ccccc2)C(=O)O)cc1`, the outcome was inactive.

Take `CC(C)(C)c1cccc(C(C)(C)C)c1O`: the result was inactive.

For `CCCCCCCCCCCCN1CCCC1=O`, the compound was classed as inactive.

For `OCCC(F)(F)C(F)(F)C(F)(F)C(F)(F)C(F)(F)C(F)(F)F`, the compound was classed as inactive.

Regarding `CN1CCN(c2ccccc2/C=C2\SCCN(c3ccc(Cl)c(Cl)c3)C2=O)CC1`, the call was inactive.

`c1ccc2c(c1)Cc1ccccc1-2`: the call was inactive.

As to `CCCCCCCCCCCCCCCS(=O)(=O)Oc1ccccc1`, the result was inactive.

As to `O=C(O)c1ccccc1C(c1ccc(O)cc1)c1ccc(O)cc1`, the outcome was inactive.

On to `CCCCCCC(=O)O`, for which the compound was classed as inactive.

As to `Cc1cc(CCN2CCN(c3nsc4ccccc34)CC2)cc2c1NC(=O)CC2(C)C`, the AC50 was 3.88 µM (active).

On to `Oc1cccc(O)c1`, for which the call was inactive.

For the compound `CC(O)CO` (stereo not given), the call was inactive.

Broadly, the AC50 is the concentration at which the activity in the assay is half-maximal.
